aSyn UTR act = Activators via SNCA 5'UTR binding, MLPCN; 300,000 tested, 7.1% active; alpha-synuclein 5'UTR reporter, activators screen; activity score, % (tested at 7.5 µM), hits read low; in the data active = activity score below about -60%
Each line names hits and unclear results; the compound was inactive in the other large screens. These entries were drawn from the full list.

CC(C)c1ccc(CNc2c([N+](=O)[O-])c(=O)oc3ccccc23)cc1	aSyn UTR act -71
CCCC(C(=O)Nc1ccc2c(C)cc(=O)oc2c1)c1ccccc1 (centres undefined)	aSyn UTR act -66
Nc1ccc(C(=O)OCCc2ccccc2)cc1	aSyn UTR act -142
CC(=O)Nc1ccc(-n2cc(-c3ccccc3)[nH]c2=S)cc1	aSyn UTR act -80.8
O=c1[nH]c(-c2ccccn2)nc2ccccc12	aSyn UTR act -96.3
C/C(=N\Nc1ccc(F)cc1F)c1ccccc1O	aSyn UTR act -104
O=C1CCCCC/C1=N/Nc1ccc(OCc2ccccc2)cc1	aSyn UTR act -74.0
CSc1nc(Cl)cc(Nc2ccc(O)cc2)n1	aSyn UTR act -78.7
Cc1cc(C(=O)CS(=O)(=O)c2ccc(F)cc2)cc(C)c1O	aSyn UTR act -80
CCC(NC(=O)Nc1nnc(C(F)(F)F)s1)(C(F)(F)F)C(F)(F)F	none
Cc1sc2ncnc(NCC(O)c3ccccc3)c2c1C (centres undefined)	aSyn UTR act -104
COc1ccc(-c2coc3cc(O)ccc3c2=O)cc1	aSyn UTR act -134
O=C(CCCN1CCOCC1)c1ccc2c(c1)OCCO2	aSyn UTR act -81
Cc1ccc(F)cc1NC(=O)CCc1c(C)nn(-c2ccc(N3CCCCC3)nn2)c1C	aSyn UTR act -82
COc1ccc(-c2nnn(Cc3ccccc3)n2)cc1	aSyn UTR act -168
Cc1ccnc(Nc2nc(-c3ccccc3)cs2)c1	aSyn UTR act -155
CCOc1ccc(CC(=O)Nc2ccc(NC(=O)c3ccco3)cc2)cc1OCC	none
CC(=O)CCSc1ncnc2sc(-c3ccccc3)cc12	aSyn UTR act -174
Cc1ccc(CC(=O)Nc2nc3ccccc3s2)cc1	aSyn UTR act -96
Cc1cc(=O)oc2cc(NC(=O)c3ccc(OC(F)F)cc3)ccc12	aSyn UTR act -124
COc1cc(NC(=O)c2cccc(Br)c2)nc(OC)n1	aSyn UTR act -105.2
COC(=O)c1cccc(NC(=O)c2onc3c2CCCC3)c1	none
COc1cccc(-c2nnc3sc(-c4ccccc4)nn23)c1	aSyn UTR act -69
O=C(Cn1cc(C(F)(F)F)ccc1=O)NCc1ccc(F)cc1	aSyn UTR act -75
CC(C)c1ccc(CNc2ccc([N+](=O)[O-])cn2)cc1	aSyn UTR act -78
O=C(Nc1nnc(Cc2ccccc2)s1)Nc1ccccc1F	aSyn UTR act -103
Cc1ccc(Nc2n[nH]c(C)c2[N+](=O)[O-])c(C)c1	aSyn UTR act -66
N#C/C(=C\c1ccc([N+](=O)[O-])cc1)c1nc(C2CC2)cs1	aSyn UTR act -84
Cc1ccnc(NC(=O)c2cc3ccccc3o2)c1	none
O=C(/C=C/c1c[nH]c2ccccc12)c1ccccc1	aSyn UTR act -330.2
O=C(CNCc1ccccc1)Nc1ccc(Cl)cc1	aSyn UTR act -82.2
CN(C)c1ccc(/C=C/c2cc[n+]([O-])cc2)cc1	aSyn UTR act -114
C/C(=N\NC(N)=S)C1=CCC2C3CC[C@H]4CC(O)CC[C@]4(C)C3CC[C@]12C (some centres undefined)	aSyn UTR act -95
O=C(c1ccncc1)N1N=C(c2ccc(Cl)cc2)CC1c1ccccc1O (centres undefined)	aSyn UTR act -128
Cc1ccc(C(=O)Nc2cc3c(cc2Cl)OCCCO3)cc1	aSyn UTR act -144.9
C/C(=N\Nc1ccc(C(=O)O)cc1)c1ccc(S(=O)(=O)NCc2ccco2)cc1	aSyn UTR act -75.2
Cc1cc(N2CCOCC2)nc2ccc(NC(=O)CCC(=O)N3CCC(C)CC3)cc12	aSyn UTR act -105
CC(=O)N(C)c1ccc(NC(=O)Nc2ccc(C)cc2)cc1	aSyn UTR act -76
COc1ccc(N=C2S/C(=C\c3ccc(Cl)c([N+](=O)[O-])c3)C(=O)N2CCN(C)C)cc1	none
C/C=C/c1ccc(OCC(=O)Nc2ccncc2)c(OC)c1	aSyn UTR act -72
O=C(NC(=O)c1ccccc1)Nc1ccccc1	none
CSc1nccc(N/N=C/c2ccccc2)n1	aSyn UTR act -158
O=S(=O)(c1ccc(Nc2ccc(-c3ccc4c(c3)OCCO4)nn2)cc1)N1CCCC1	aSyn UTR act -120.8
Clc1ccc(-c2noc(CCCc3ccccc3)n2)cc1	aSyn UTR act -97.3
Brc1ccc(-c2ncc3ccccn23)cc1	aSyn UTR act -130
COc1cccc(C(=O)NNC(=O)c2ccccc2)c1	aSyn UTR act -113
Cc1ccc(S(=O)c2snnc2C)cc1 (centres undefined)	aSyn UTR act -66.0
CNC(=O)c1ccc(Nc2nc(-c3ccccc3)nc3ccccc23)cc1	aSyn UTR act -90
COC(=O)Cc1nc(NC(=O)c2cccs2)sc1C	aSyn UTR act -81.6
Nc1[nH]c(N=NC(=O)c2ccccc2O)c2ccccc12	aSyn UTR act -150.3
O=C(CCSCc1ccccc1F)N1CCN(c2ccccn2)CC1	aSyn UTR act -78
COc1cc(NC(=O)N2CCNC2=O)cc(C(=O)Nc2cccc(C(F)(F)F)c2)c1	none
Cc1cc(-c2nnc3n2N=C(c2ccc(F)cc2)CS3)n[nH]1	aSyn UTR act -77
CC(=O)Nc1cccc(Oc2ccc(-c3noc(C)n3)cc2)c1	aSyn UTR act -194
CCN(CC)C(=O)CCCSc1nnc(Nc2ccccc2F)s1	aSyn UTR act -74.9
CCOC(=O)c1cc(-c2ccccc2)sc1N	aSyn UTR act -94
O=C(CCSc1ccccc1)N1CCN(c2ccccc2)CC1	aSyn UTR act -137
CCN(CC(=O)Nc1c(F)cccc1F)C(=O)/C=C/c1ccc(S(=O)(=O)N2CCCCCC2)cc1	none
Cc1ccc(-c2cc(-c3ccc(F)cc3)nc(N)c2C#N)o1	none
O=C(Nc1ccccc1-c1ccccc1)C12CC3CC(CC(C3)C1)C2	aSyn UTR act -78
Cc1ccc(O)c(C(=O)/C=C/c2ccc3c(c2)OCCCO3)c1	aSyn UTR act -188
Cc1ccc(OC(=O)c2ccc(S(=O)(=O)N(C)C)cc2)c(-n2nc3ccccc3n2)c1	aSyn UTR act -195
COC(=O)c1c(-c2ccc(C)cc2)csc1NC(=O)c1c(-c2ccccc2)noc1C	none
Cc1ccc(C(=O)c2cc([N+](=O)[O-])ccc2N2CCOCC2)cc1	none
c1ccc(Nc2cccc(Nc3ccccc3)n2)cc1	aSyn UTR act -125
Cc1ccc(-c2n[nH]c(Cc3ccccc3)n2)cc1	aSyn UTR act -126
Cc1nc2ccc(-c3nc4ccccc4[nH]3)cc2[nH]1	aSyn UTR act -120
[O-]/C(=C(\C(=S)Nc1ccc(Cl)cc1)[n+]1ccccc1)c1ccc(OC(F)F)cc1	aSyn UTR act -79
Cc1nc(-c2ccc(NC(=O)c3ccccc3Br)cc2)cs1	aSyn UTR act -161
COc1ccc(NC(=O)CSc2ccc3c4c(cccc24)C(=O)c2ccccc2-3)cc1	aSyn UTR act -65
CCS(=O)(=O)c1ccc2oc(Nc3ccc(C(C)C)cc3)nc2c1	aSyn UTR act -95
CCN1C(=O)C(=Cc2cccc(OC)c2Oc2ccc([N+](=O)[O-])cc2[N+](=O)[O-])SC1=S	none
CC(=O)Nc1ccc(C(=O)NCCc2ccccc2)cc1	aSyn UTR act -131
CCOc1ccc(-c2nnc(-c3ccco3)o2)cc1OCC	aSyn UTR act -76
O=C(CCc1ccccc1)Nc1ccc(NC(=O)c2ccco2)nc1	aSyn UTR act -71
COC(=O)c1ccc2c(c1)C(C)(C)C(/C=C/c1ccccc1O)=[N+]2C	none
COc1ccc(OCCN2C(=O)c3cccc(N)c3C2=O)cc1	aSyn UTR act -98
COc1cc(C(=O)N/N=C(\c2ccccc2)c2ccccn2)cc(OC)c1OC	none
CC1CCC2(CC1)Nc1ccccc1C(=O)N2c1ccccc1 (centres undefined)	aSyn UTR act -105
CN(C)/C=C/C(=O)c1cnc(-c2cccc(Cl)c2)s1	aSyn UTR act -146
CCCCNc1c(-c2ccc(SC3CCCCC3)cc2)nc2ccccn12	aSyn UTR act -83
